The target of the first test is Dual specificity tyrosine-phosphorylation-regulated kinase 1A (Homo sapiens) (UniProt Q13627). Conditions: at 0.1 µM.
In the case of `CCc1cccc(NC(=O)Nc2ccc(Oc3ccc4nc(NC(=O)OC)[nH]c4c3)cc2)c1`, the inhibition came to 0.05%.

On to `CCn1c(-c2nonc2N)nc2ccncc21`, for which the inhibition came out at 0.1%.

`O=C1Nc2ccc(C(=O)c3ccco3)cc2C1=Cc1cc(Cl)c(O)c(Cl)c1`: the inhibition was found to be 40.5%.

On to `CS(=O)(=O)CCNCc1ccc(-c2ccc3ncnc(Nc4ccc(OCc5ccccc5)c(Cl)c4)c3c2)o1`, for which the inhibition came to 2.24%.

On to `CCn1c(-c2nonc2N)nc2cncc(C(=O)N3CC[C@H](N)C3)c21`, for which the inhibition came out at 12.7%.

Consider `Cc1cccc(-c2n[nH]cc2-c2ccc3ncccc3n2)n1`, for which the inhibition was 1.27%.

Consider `CCCN1CCC=C(c2ccc(Nc3nc(Nc4ccccc4C(N)=O)c4cc[nH]c4n3)c(C)c2)C1`, for which the inhibition is 56.2%.

Consider `Nc1ncnc2occ(-c3ccc(NC(=O)Nc4cccc(C(F)(F)F)c4)cc3)c12`, for which the inhibition amounted to 3.42%.

The next test shares this target. Conditions: at 1 µM.
With `COc1cc2ncn(-c3cc(OCc4ccccc4C(F)(F)F)c(C(N)=O)s3)c2cc1OC`, the inhibition amounted to 2.2%.

Consider `CCn1c(-c2nonc2N)nc2c(N3CCCC3)nccc21`, for which the inhibition is 8.89%.

In the case of `COc1ccc(-c2coc3ncnc(N)c23)cc1`, the inhibition was found to be 19.2%.

On to `Nc1nc(-c2ccc3c(c2)C(=Cc2cc(Br)c(O)c(Br)c2)C(=O)N3)cs1`, for which the inhibition worked out at 4.89%.

As to `CS(=O)(=O)CCN(CC#N)Cc1ccc(-c2ccc3ncnc(Nc4ccc(OCc5cccc(F)c5)c(Cl)c4)c3c2)o1`, the inhibition was -0.17%.

For the compound `COc1ccc(-c2nn3ncccc3c2-c2ccnc(Nc3ccc(Cl)c(C(F)(F)F)c3)n2)cc1`, the inhibition came out at 2.05%.

As for `Cc1ccc(NC(=O)c2ccnc(N3CCCC3)c2)cc1-c1ccc(C(=O)NCC2CC2)cc1`, the inhibition came to 4%.

For `CC(C)=Cc1cccc2c1/C(=N/Nc1ccc(S(N)(=O)=O)cc1)C(=O)N2`, the inhibition came to 2.34%.

Consider `COc1cc2ncn(-c3cc(O[C@@H](C)c4ccccc4Cl)c(C(N)=O)s3)c2cc1OC`, for which the inhibition stood at 8.19%.

On to `CCCN1CCC(Oc2cc(Nc3nc(Nc4cccc(F)c4C(N)=O)c4cc[nH]c4n3)c(OC)cc2Cl)CC1`, for which the inhibition worked out at 25.9%.

Consider `Cc1nnc(-c2ccc(C)c(-c3ccc(C(=O)Nc4cccc(C#N)c4)cc3)c2)o1`, for which the inhibition came to 3.59%.

Regarding `NS(=O)(=O)c1ccc(N/N=C2\C(=O)Nc3ccc(C(=O)NCCc4c[nH]cn4)cc32)cc1`, the inhibition was found to be 30.6%.

For the compound `CC1=C(C(=O)Nc2ccc3[nH]ncc3c2)C(c2ccc3ccccc3c2)CC(=O)N1` (stereo unspecified), the inhibition was found to be 5.32%.

As to `NCc1ccc(-c2nc(-c3ccc(Cl)c(O)c3)c(-c3ccncc3)[nH]2)cc1`, the inhibition was determined as 3.85%.

On to `COc1cc(C=NNc2ncnc3c2cnn3-c2ccccc2)ccc1O`, for which the inhibition stood at 28.8%.

Turning to `Cc1ccc(C(=O)NC2CCCCC2)cc1-c1ccc(C(=O)NCC2CC2)cc1`, the inhibition was -0.59%.

With `COc1cc2c(cc1Nc1nc(N3CCc4ccccc43)c3cc[nH]c3n1)N(C(=O)CN(C)C)CC2`, the inhibition was found to be 3.98%.

Take `CC1=C(C(=O)Nc2ccc3[nH]ncc3c2)C(c2ccc(Cl)c(Cl)c2)CC(=O)N1` (stereo unspecified): the inhibition worked out at 3.73%.

As to `Nc1ncnc2occ(-c3ccc(NC(=O)Nc4cc(C(F)(F)F)cc(C(F)(F)F)c4)cc3)c12`, the inhibition turned out to be 2.4%.

Take `CS(=O)(=O)CCNCc1nc(-c2ccc3ncnc(Nc4ccc(F)c(Cl)c4)c3c2)cs1`: the inhibition came to 1.24%.

For the compound `COc1ccccc1Nc1ncc(-c2ccccc2)o1`, the inhibition is 3.38%.

Consider `CCn1c(-c2nonc2N)nc2cncc(C(=O)N3CCNCC3)c21`, for which the inhibition is 4.33%.

Take `CS(=O)(=O)Nc1ccc(N/C=C2\C(=O)Nc3ccccc32)cc1`: the inhibition was determined as 10.4%.

Take `CNC(=O)c1cncc(/C=C/c2c(Cl)cccc2Cl)c1`: the inhibition is -1.12%.

In the case of `Fc1cccc(COc2ccc(Nc3ncnc4sc(-c5cccs5)cc34)cc2Cl)c1`, the inhibition was found to be 6.51%.

Consider `N#Cc1c(NC(=O)c2cccc3ccccc23)sc2c1CCCC2`, for which the inhibition worked out at 4.31%.

Turning to `CCc1cccc(NC(=O)Nc2ccc(Oc3ccc4nc(NC(=O)OC)[nH]c4c3)cc2)c1`, the inhibition amounted to 1.26%.

In the case of `CCn1c(-c2nonc2N)nc2ccncc21`, the inhibition worked out at 2.88%.

As for `O=C1Nc2ccc(C(=O)c3ccco3)cc2C1=Cc1cc(Cl)c(O)c(Cl)c1`, the inhibition amounted to 78.3%.

As for `CS(=O)(=O)CCNCc1ccc(-c2ccc3ncnc(Nc4ccc(OCc5ccccc5)c(Cl)c4)c3c2)o1`, the inhibition came to 1.73%.

Regarding `CCn1c(-c2nonc2N)nc2cncc(C(=O)N3CC[C@H](N)C3)c21`, the inhibition was 49.4%.

Regarding `Cc1cccc(-c2n[nH]cc2-c2ccc3ncccc3n2)n1`, the inhibition was found to be 6.72%.

Consider `CCCN1CCC=C(c2ccc(Nc3nc(Nc4ccccc4C(N)=O)c4cc[nH]c4n3)c(C)c2)C1`, for which the inhibition came to 92.3%.

`Nc1ncnc2occ(-c3ccc(NC(=O)Nc4cccc(C(F)(F)F)c4)cc3)c12`: the inhibition amounted to 6.79%.

Another test deals with Dual specificity tyrosine-phosphorylation-regulated kinase 1B (Homo sapiens) (UniProt Q9Y463). Conditions: at 0.1 µM.
Sequence of Dual specificity tyrosine-phosphorylation-regulated kinase 1B (Homo sapiens) (Q9Y463 whole entry, looked up): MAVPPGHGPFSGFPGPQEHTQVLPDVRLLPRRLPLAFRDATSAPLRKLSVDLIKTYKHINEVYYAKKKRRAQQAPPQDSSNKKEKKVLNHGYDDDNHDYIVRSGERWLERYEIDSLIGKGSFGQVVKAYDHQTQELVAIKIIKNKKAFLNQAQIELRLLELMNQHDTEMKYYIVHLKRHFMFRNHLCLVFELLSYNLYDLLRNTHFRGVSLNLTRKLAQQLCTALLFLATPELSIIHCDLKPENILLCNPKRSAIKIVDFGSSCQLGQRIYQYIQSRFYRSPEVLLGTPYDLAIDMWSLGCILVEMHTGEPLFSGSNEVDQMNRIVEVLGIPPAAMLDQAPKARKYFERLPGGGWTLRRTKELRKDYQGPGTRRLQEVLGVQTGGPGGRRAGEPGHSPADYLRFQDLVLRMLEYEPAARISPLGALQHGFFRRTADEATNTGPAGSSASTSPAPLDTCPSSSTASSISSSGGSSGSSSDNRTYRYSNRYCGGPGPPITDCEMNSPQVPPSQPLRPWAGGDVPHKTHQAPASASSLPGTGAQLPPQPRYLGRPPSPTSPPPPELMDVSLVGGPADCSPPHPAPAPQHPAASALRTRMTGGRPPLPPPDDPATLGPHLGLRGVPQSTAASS
Consider `COc1cc2ncn(-c3cc(OCc4ccccc4C(F)(F)F)c(C(N)=O)s3)c2cc1OC`, for which the inhibition is -4.5%.

As to `CCn1c(-c2nonc2N)nc2c(N3CCCC3)nccc21`, the inhibition was determined as 2.51%.

Take `COc1ccc(-c2coc3ncnc(N)c23)cc1`: the inhibition was -0.37%.

On to `Nc1nc(-c2ccc3c(c2)C(=Cc2cc(Br)c(O)c(Br)c2)C(=O)N3)cs1`, for which the inhibition is 1.38%.

`CS(=O)(=O)CCN(CC#N)Cc1ccc(-c2ccc3ncnc(Nc4ccc(OCc5cccc(F)c5)c(Cl)c4)c3c2)o1`: the inhibition was -4.49%.

Regarding `COc1ccc(-c2nn3ncccc3c2-c2ccnc(Nc3ccc(Cl)c(C(F)(F)F)c3)n2)cc1`, the inhibition was -1.42%.

As for `Cc1ccc(NC(=O)c2ccnc(N3CCCC3)c2)cc1-c1ccc(C(=O)NCC2CC2)cc1`, the inhibition is -2.86%.

As to `CC(C)=Cc1cccc2c1/C(=N/Nc1ccc(S(N)(=O)=O)cc1)C(=O)N2`, the inhibition was found to be 0.57%.

`COc1cc2ncn(-c3cc(O[C@@H](C)c4ccccc4Cl)c(C(N)=O)s3)c2cc1OC`: the inhibition was -0.84%.

With `CCCN1CCC(Oc2cc(Nc3nc(Nc4cccc(F)c4C(N)=O)c4cc[nH]c4n3)c(OC)cc2Cl)CC1`, the inhibition turned out to be 3.49%.

On to `Cc1nnc(-c2ccc(C)c(-c3ccc(C(=O)Nc4cccc(C#N)c4)cc3)c2)o1`, for which the inhibition is 0.45%.

`NS(=O)(=O)c1ccc(N/N=C2\C(=O)Nc3ccc(C(=O)NCCc4c[nH]cn4)cc32)cc1`: the inhibition amounted to 5.35%.

Regarding `CC1=C(C(=O)Nc2ccc3[nH]ncc3c2)C(c2ccc3ccccc3c2)CC(=O)N1` (stereo unspecified), the inhibition worked out at 2.6%.

For `NCc1ccc(-c2nc(-c3ccc(Cl)c(O)c3)c(-c3ccncc3)[nH]2)cc1`, the inhibition stood at 4.36%.

`COc1cc(C=NNc2ncnc3c2cnn3-c2ccccc2)ccc1O`: the inhibition was found to be 1.97%.

In the case of `Cc1ccc(C(=O)NC2CCCCC2)cc1-c1ccc(C(=O)NCC2CC2)cc1`, the inhibition amounted to 0.96%.

Take `COc1cc2c(cc1Nc1nc(N3CCc4ccccc43)c3cc[nH]c3n1)N(C(=O)CN(C)C)CC2`: the inhibition was determined as 0.64%.

In the case of `CC1=C(C(=O)Nc2ccc3[nH]ncc3c2)C(c2ccc(Cl)c(Cl)c2)CC(=O)N1` (stereo unspecified), the inhibition stood at 0.77%.

On to `Nc1ncnc2occ(-c3ccc(NC(=O)Nc4cc(C(F)(F)F)cc(C(F)(F)F)c4)cc3)c12`, for which the inhibition came out at 0.19%.

As for `CS(=O)(=O)CCNCc1nc(-c2ccc3ncnc(Nc4ccc(F)c(Cl)c4)c3c2)cs1`, the inhibition amounted to 0.27%.

Consider `COc1ccccc1Nc1ncc(-c2ccccc2)o1`, for which the inhibition was -1.91%.

With `CCn1c(-c2nonc2N)nc2cncc(C(=O)N3CCNCC3)c21`, the inhibition was determined as 0.28%.

Regarding `CS(=O)(=O)Nc1ccc(N/C=C2\C(=O)Nc3ccccc32)cc1`, the inhibition was 3.56%.

With `CNC(=O)c1cncc(/C=C/c2c(Cl)cccc2Cl)c1`, the inhibition is -1.13%.

Take `Fc1cccc(COc2ccc(Nc3ncnc4sc(-c5cccs5)cc34)cc2Cl)c1`: the inhibition came out at 1.39%.

Take `N#Cc1c(NC(=O)c2cccc3ccccc23)sc2c1CCCC2`: the inhibition stood at 0.47%.

For `CCc1cccc(NC(=O)Nc2ccc(Oc3ccc4nc(NC(=O)OC)[nH]c4c3)cc2)c1`, the inhibition is 0.7%.

As to `CCn1c(-c2nonc2N)nc2ccncc21`, the inhibition was -0.02%.

Take `O=C1Nc2ccc(C(=O)c3ccco3)cc2C1=Cc1cc(Cl)c(O)c(Cl)c1`: the inhibition worked out at 47.4%.

For the compound `CS(=O)(=O)CCNCc1ccc(-c2ccc3ncnc(Nc4ccc(OCc5ccccc5)c(Cl)c4)c3c2)o1`, the inhibition was 1.31%.

As for `CCn1c(-c2nonc2N)nc2cncc(C(=O)N3CC[C@H](N)C3)c21`, the inhibition amounted to 7.9%.

In the case of `Cc1cccc(-c2n[nH]cc2-c2ccc3ncccc3n2)n1`, the inhibition is -0.18%.

As for `CCCN1CCC=C(c2ccc(Nc3nc(Nc4ccccc4C(N)=O)c4cc[nH]c4n3)c(C)c2)C1`, the inhibition was 39.5%.

Turning to `Nc1ncnc2occ(-c3ccc(NC(=O)Nc4cccc(C(F)(F)F)c4)cc3)c12`, the inhibition was -0.28%.

Source of the values: ChEMBL document CHEMBL1961873, “Compounds: GSK PKIS; Assays: Nanosyn kinase panel” (2012).
